Experimental data as given in PubChem BioAssay AID651932 (Southern Research Specialized Biocontainment Screening …, 2012).
The source made the active and inactive calls. How the calls were made is not given here.

assay: anti-respiratory syncytial virus activity – HEp-2 cells, set 2, counter-screen for VEEV inhibitor project (AID 651932); settings: RSV cytopathic effect inhibition; series mostly up to 25 µM

| SMILES | outcome |
| --- | --- |
| COc1ccc(NC(=O)c2cc([N+](=O)[O-])ccc2N=C2CN(C)CCN2C)cc1 | inactive |
| CCN1CCN(C)CC1=Nc1ccc([N+](=O)[O-])cc1C(=O)Nc1ccccc1 | inactive |
| CCN1CCN(Cc2nc3ccc([N+](=O)[O-])cc3c(=O)n2-c2ccccc2F)CC1 | inactive |
| CN1CCN(C)C(=Nc2ccc([N+](=O)[O-])cc2C(=O)Nc2ccccc2)C1 | inactive |
